Data on twelve compounds can be found in PubChem BioAssay (NCI).

The panel holds about 83,000 compounds, 20% with a hit somewhere; the sample as a whole holds those more often.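 Single-dose data. Exposure time 48 hours. Values below 10 considered active.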 Unmarked numbers belong to inactive results. The source made the active and inactive calls.

Test systems include NCI-H23 lung; NCI-H226 lung; NCI-H322M lung; HOP-62 NSCLC; NCI-H460 lung; HOP-92 NSCLC; NCI-H522 lung; A549/ATCC NSCLC; 786-0 renal; COLO 205 colon.
Common to all, as to experiment: NCI-60 one-dose screen, 48 h (100 = growth as untreated, 0 = no growth, -100 = all killed)
What all share (conditions): 10 µM unless noted

For the compound `NCc1cn2cc(Cl)sc2n1`, the growth in the assay with NCI-H23 lung was 107%; with NCI-H226 lung, 101%; in the assay with NCI-H322M lung, 90.3%; in the assay on HOP-62 NSCLC it was 112%; in the assay on NCI-H460 lung, 103%; with HOP-92 NSCLC, 101%. In addition, the growth was 95.5% in the assay on NCI-H522 lung, 92.9% in the assay with A549/ATCC NSCLC, 106% in the assay on 786-0 renal and 114% in the assay with COLO 205 colon.
Turning to `COc1c2ccccc2c(OC)c2[nH]c(=O)ccc12`, the growth is -11.3% (active) in the assay on NCI-H23 lung; 37.1% in the assay on NCI-H226 lung; 22.2% in the assay with NCI-H322M lung; -13.2% (active) with HOP-62 NSCLC; -57.7% (active) with NCI-H460 lung; 72.9% in the assay with HOP-92 NSCLC. Besides, the growth with NCI-H522 lung is 71.3%; in the assay with A549/ATCC NSCLC, -34.2% (active); with 786-0 renal, 89.7%; with COLO 205 colon it was 38.2%.
Take `C=C1CC[C@@H]2[C@](C)(COC(C)=O)[C@H](OC(C)=O)CC[C@@]2(C)[C@@H]1CC(Nc1ccc(S(=O)(=O)Nc2nc(C)cc(C)n2)cc1)C1=CCOC1=O` (stereo not given in full): the growth in the assay on NCI-H23 lung was 84.3%; with NCI-H226 lung, 86.7%; with NCI-H322M lung, 97.2%; in the assay with HOP-62 NSCLC, 103%; in the assay on NCI-H460 lung it was 90.3%; in the assay on HOP-92 NSCLC, 90.1%. The growth in the assay on NCI-H522 lung was 22%; in the assay with A549/ATCC NSCLC, 65.3%; in the assay on 786-0 renal it was 103%; with COLO 205 colon it was 77%.
In the case of `O=C(O)c1cccnc1Br`, the growth in the assay on NCI-H23 lung is 98.1%; in the assay with NCI-H226 lung it was 99.8%; with NCI-H322M lung, 112%; in the assay on HOP-62 NSCLC, 96.2%; in the assay on NCI-H460 lung, 113%; with HOP-92 NSCLC, 115%. The growth in the assay with NCI-H522 lung is 84.8%; with A549/ATCC NSCLC it was 101%; in the assay with 786-0 renal, 90.2%; in the assay on COLO 205 colon, 115%.
On to `CN(C)c1ccc(C2Nc3ccccc3-n3cccc32)cc1` (stereo not given), for which the growth is 102% in the assay with NCI-H23 lung; 82.8% in the assay on NCI-H226 lung; 91.9% in the assay on NCI-H322M lung; 107% in the assay on HOP-62 NSCLC; 85.8% with NCI-H460 lung; 89.7% with HOP-92 NSCLC. Moreover, the growth was 113% in the assay on NCI-H522 lung, 98.3% with A549/ATCC NSCLC, 108% in the assay with 786-0 renal and 96% with COLO 205 colon.
As for `CC1=CC(=O)CC(C)(C)[C@@]1(O)/C=C/[C@@H](C)O`, the growth was 89.7% in the assay with NCI-H23 lung; 80.8% in the assay with NCI-H226 lung; 103% with NCI-H322M lung; 107% in the assay with HOP-62 NSCLC; 112% in the assay with NCI-H460 lung; 97% with HOP-92 NSCLC. For the same compound, the growth is 92.7% in the assay with NCI-H522 lung, 87.7% in the assay on A549/ATCC NSCLC, 102% in the assay with 786-0 renal and 110% in the assay with COLO 205 colon.
In the case of `COc1ccc(C(=O)COc2ccc(/C=C3\Oc4ccc(Cl)cc4C3=O)cc2)cc1`, the growth with NCI-H23 lung is 67.6%; with NCI-H226 lung, 92%; in the assay with NCI-H322M lung, 96.6%; in the assay with HOP-62 NSCLC, 100%; in the assay with NCI-H460 lung, 111%; with HOP-92 NSCLC, 48.9%. Besides, the growth with NCI-H522 lung was 80.5%; in the assay on A549/ATCC NSCLC, 95.1%; with 786-0 renal, 106%; in the assay with COLO 205 colon, 96%.
For `C=C1C(=O)O[C@H]2[C@H]1CC/C(Cn1cc(Cn3ccc4cc(Cl)ccc43)nn1)=C\CC[C@@]1(C)O[C@@H]21`, the growth in the assay with NCI-H23 lung is 13.1%; with NCI-H226 lung, 61.4%; with NCI-H322M lung, 76.6%; in the assay on HOP-62 NSCLC it was 75.7%; in the assay with NCI-H460 lung, 64.2%; with HOP-92 NSCLC it was -61.6% (active). The growth in the assay with NCI-H522 lung was -76% (active); in the assay on A549/ATCC NSCLC, 48.5%; with 786-0 renal, -71.4% (active); with COLO 205 colon it was -82.3% (active).
With `N#Cc1c(N)nc(N)nc1Nc1ccc(Br)cc1`, the growth is 102% in the assay with NCI-H23 lung; 83.9% in the assay on NCI-H226 lung; 89.9% with NCI-H322M lung; 119% in the assay on HOP-62 NSCLC; 96.7% in the assay on NCI-H460 lung; 92.3% with HOP-92 NSCLC. In addition, the growth was 70.9% in the assay with NCI-H522 lung, 78.2% with A549/ATCC NSCLC, 123% with 786-0 renal and 135% in the assay on COLO 205 colon.
Turning to `c1ccc(-c2nc(N3CCOCC3)c3c4c(sc3n2)CCCCC4)nc1`, the growth with NCI-H23 lung was 66.9%; in the assay with NCI-H226 lung, 50.4%; in the assay with NCI-H322M lung it was 67.3%; in the assay with HOP-62 NSCLC, 61%; in the assay on NCI-H460 lung, 33.4%; in the assay on HOP-92 NSCLC, -2.36% (active). The growth with NCI-H522 lung is 29.5%; with A549/ATCC NSCLC it was 51%; in the assay with 786-0 renal it was 75.9%; in the assay with COLO 205 colon, 52.4%.
With `CCCCCCCCCCCCCC1=NCCN1CCO`, the growth in the assay on NCI-H23 lung was 72%; with NCI-H226 lung it was 95%; with NCI-H322M lung, 93.5%; with HOP-62 NSCLC, 58.9%; with NCI-H460 lung, -68.9% (active); in the assay on HOP-92 NSCLC, 24.5%. In addition, the growth in the assay with NCI-H522 lung is 89%; in the assay on A549/ATCC NSCLC, 65.1%; in the assay on 786-0 renal, 68.8%; in the assay on COLO 205 colon, -75% (active).
For `CCOC(=O)C(CC)n1c(=O)c2cc(OC)c(OC)cc2c2cnc3[nH]ccc3c21` (stereo not given), the growth with NCI-H23 lung was 66%; with NCI-H226 lung, 49.4%; with NCI-H322M lung it was 71%; in the assay with HOP-62 NSCLC it was 73.8%; in the assay with NCI-H460 lung it was 72.4%; with HOP-92 NSCLC, 42.5%. For the same compound, the growth in the assay with NCI-H522 lung is 79.3%; in the assay with A549/ATCC NSCLC, 76.1%; in the assay on 786-0 renal, 80.9%; in the assay with COLO 205 colon, 86%.
